Measured values from PubChem BioAssay (NCI).
The panel holds about 83,000 compounds, 20% with a hit somewhere; the sample as a whole holds those more often.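 Each cell line was grown in a 96-well plate and treated with one concentration of compound for 48 hours. Values below 10 were considered active.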 Unmarked numbers belong to inactive results. Active and inactive are the calls of the source.

Assays:
Test in all cases: NCI-60 one-dose screen, 48 h (100 = growth as untreated, 0 = no growth, -100 = all killed)
Conditions in all cases: 10 µM unless noted
NCI-H23 lung = test system: NCI-H23 lung
NCI-H322M lung = test system: NCI-H322M lung
HOP-62 NSCLC = test system: HOP-62 NSCLC
NCI-H460 lung = test system: NCI-H460 lung
HOP-92 NSCLC = test system: HOP-92 NSCLC
NCI-H522 lung = test system: NCI-H522 lung
A549/ATCC NSCLC = test system: A549/ATCC NSCLC
786-0 renal = test system: 786-0 renal
COLO 205 colon = test system: COLO 205 colon

Row | SMILES | growth (NCI-H23 lung) | growth (NCI-H322M lung) | growth (HOP-62 NSCLC) | growth (NCI-H460 lung) | growth (HOP-92 NSCLC) | growth (NCI-H522 lung) | growth (A549/ATCC NSCLC) | growth (786-0 renal) | growth (COLO 205 colon)
1 | Cc1ccc(C(=O)C2=C(O)C(=O)N(Cc3cccnc3)C2c2ccccc2F)o1 (stereo not given) | 97.9% | 108% | 91.6% | 107% | 83.9% | 106% | 87.3% | 86.2% | 108%
2 | COC(=O)[C@]12CC[C@@H](C)[C@H](C)[C@@H]1C1=CC[C@@H]3[C@@]4(C)C(C=O)=C[C@@](C)(COC(C)=O)[C@@H]4C(=O)C[C@@]3(C)[C@]1(C)CC2 | 34.2% | 77.2% | 50.1% | 18.8% | 47.7% | 12.9% | 14.2% | 37.3% | -9.64% (active)
3 | Cc1cc(=O)[nH]c(N=Nc2c(O)[nH]c3ccccc23)n1 | 100% | 123% | 119% | 105% | 101% | 103% | 103% | 102% | 89.5%
4 | O=C(Nc1ccccc1Cl)Oc1ccc(-c2ccccc2)cc1 | 93.5% | 114% | 96.3% | 105% | 94.4% | 103% | 104% | 97.2% | 127%
5 | COc1ccc(CN2C(=O)C(Cl)=C(Nc3cccc(C(F)(F)F)c3)C2=O)cc1 | 36.8% | 84.3% | 28.3% | 22% | -17.2% (active) | 40.6% | 59.2% | 37.8% | 36.5%
6 | O=C1CC(N2C(=O)/C(=C/C(Cl)=C\c3ccc([N+](=O)[O-])cc3)SC2=S)C(=O)N1c1ccc(O)cc1 (stereo not given) | -41.7% (active) | 12.2% | 5.91% (active) | 0.922% (active) | -6.73% (active) | -24.1% (active) | 15.6% | -3.2% (active) | -42.9% (active)
7 | Cc1cc(NCc2cc(Nc3ccnc4cc(Cl)ccc34)ccc2F)nc(N2CCN(c3ccccc3)CC2)n1 | 62.8% | 74.1% | 62% | 44.9% | 20.6% | 45.6% | 50.6% | 64.8% | 13.6%
8 | O=C(CCCCCCSc1nc(-c2ccccc2)cc(-c2ccc(Cl)cc2)n1)NO | -17.7% (active) | 21.3% | -9.16% (active) | 7.04% (active) | -7.58% (active) | -15.8% (active) | -23% (active) | 1.46% (active) | 20.9%
9 | COc1cc2c(cc1-c1c(C)noc1C)ncc1nc(C3CCC(F)(F)CC3)n(C3CCC(OC(F)F)CC3)c12 (stereo not given) | 68.3% | 47.7% | 37.1% | 62.6% | 12.9% | 12.5% | 64.1% | 53.4% | 28.4%
10 | C=C1C(=O)O[C@H]2[C@H]1CC/C(COC(=O)C(=O)c1cn(C)c3ccc(OC)cc13)=C\CC[C@@]1(C)O[C@@H]21 | -36.1% (active) | -62.2% (active) | -45.9% (active) | -76.3% (active) | -72.3% (active) | -61.4% (active) | -62% (active) | -87.4% (active) | -57% (active)
11 | COc1ccc(C2C(c3nn[nH]n3)=C(N)Oc3c2ccc2ccccc32)cc1 (stereo not given) | 69.1% | 85.1% | 70.3% | 53.7% | 77.1% | 23.9% | 72.5% | 79.2% | 92.5%
12 | Cc1ccc2nc(C)c(-c3nnc(SCc4ccc(C#N)cc4)o3)n2c1 | 85.3% | 90.7% | 97.6% | 102% | 104% | 97% | 104% | 72.2% | 116%
13 | Clc1cccc(Cl)c1C(Nc1nc2ccccc2s1)Nc1nc2ccccc2s1 | 101% | 106% | 99.7% | 105% | 17.3% | 90.8% | 106% | 110% | 114%
14 | CC1(C)CC(=O)C2=C(C1)N(c1ccc(OC(F)(F)F)cc1)C(N)=C(C#N)C2c1ccc(Cl)cc1 (stereo not given) | 85.6% | 91.3% | 72.7% | 93.7% | 58.5% | 63.1% | 76.3% | 78.6% | 96.6%
15 | O=C(N=c1oc2ccccc2cc1-c1cc2ccccc2[nH]1)c1ccc(Cl)cc1 | 29.4% | 53.5% | 63.1% | 77.2% | 24% | 14.2% | 51.3% | 70.7% | 69.7%
16 | COc1cccc(-c2nn(-c3ccccc3)cc2-c2ccnc(NCCNC(=O)Nc3cccc(C(F)(F)F)c3)c2)c1 | 35.8% | 35.8% | 9.97% (active) | 7.98% (active) | 0.983% (active) | -17.9% (active) | 7.06% (active) | 22.7% | -13.3% (active)
17 | COc1ccc(-c2cc(-c3cc(OC)c(OC)c(OC)c3)c(C#N)c(N3CCOCC3)n2)cc1O | -6.35% (active) | 65.5% | 68.4% | 48.1% | 42.8% | 58.4% | 65.8% | 68.9% | 97.2%
18 | CCOC(=O)c1csc(NC(=O)COc2cccc(/C=C3\Oc4cc(OC)ccc4C3=O)c2)n1 | 90.7% | 99.7% | 125% | 107% | 62.6% | 49.8% | 94% | 110% | 110%
19 | COC(=O)[C@]12CC[C@@H](C)[C@H](C)[C@@H]1C1=CC[C@@H]3[C@@]4(C)C(C=O)=C[C@@](C)(CO)[C@@H]4[C@H](O)C[C@@]3(C)[C@]1(C)CC2 | -17.1% (active) | 32.9% | 11.9% | -35% (active) | -22.8% (active) | -37.5% (active) | – | -30.4% (active) | -28% (active)

Row | SMILES | growth (NCI-H23 lung) | growth (NCI-H322M lung) | growth (HOP-62 NSCLC) | growth (NCI-H460 lung) | growth (HOP-92 NSCLC) | growth (NCI-H522 lung) | growth (A549/ATCC NSCLC) | growth (786-0 renal) | growth (COLO 205 colon)
20 | CC/C=C\CCC/C=C1/C(=O)C=C[C@@H]1C/C=C\CCCC(=O)O | 80.4% | 107% | 100% | 83.7% | 75.3% | 29.9% | 79.9% | 85.2% | 85.8%
21 | O=c1c2cc(F)ccc2sc2c(NCCN3CCCCC3)nc3ccccc3c12 | 65.6% | 70.9% | 64.4% | 18.3% | 34.2% | 34.2% | 59.1% | 41% | 48%
22 | CNC(=O)c1cc(Oc2ccc3nc(Nc4ccc(Cl)c(C(F)(F)F)c4)ccc3c2)ccn1 | 72.5% | 89.2% | 85.1% | 55.8% | 59.2% | 22.7% | 48.2% | 85% | 52.6%
23 | C=C(C)[C@@H]1CC[C@]2(C(=O)NC3CCCCC3)CC[C@]3(C)[C@H](CC[C@@H]4[C@@]5(C)CCCNC(C)(C)[C@@H]5CC[C@]43C)[C@@H]12 | 76.7% | 65.7% | 80.4% | -56.5% (active) | 62.3% | 60% | 41.2% | 62.7% | -63.1% (active)
24 | N#CC1=C(c2ccc(Br)cc2)NC(SCC(=O)c2ccc(Br)cc2)NC1=O (stereo not given) | 105% | 104% | 98.6% | 107% | 102% | 99.5% | – | 92.6% | 116%
25 | Cn1cc2c(c1)-c1nc(Nc3ccccc3)ncc1CC2 | 38.3% | 52.9% | 69.2% | 42.5% | 70.6% | 84.9% | 72% | 87.2% | 76.7%
26 | Cn1c(-c2c(N)n(Cc3cccnc3)c3nc(C#N)c(C#N)nc23)nc2ccccc21 | 92.2% | 77% | 95.3% | 106% | 2.81% (active) | 76.4% | 94.6% | 91% | 117%
27 | CC(C)CCC[C@@H](C)[C@H]1CC[C@H]2[C@@H](Nc3ccc(O)cc3)CCC[C@]12C | 84.2% | 105% | 108% | 104% | 136% | -42.6% (active) | 95.5% | 109% | 95.5%
28 | Cn1c(I)c(C#C[Si](C)(C)C)c(=O)n(C(=O)c2ccccc2)c1=O | 51.7% | 94.9% | 59.1% | 55.4% | -27.1% (active) | -66.2% (active) | 80% | -66.6% (active) | -7.64% (active)
29 | N#Cc1c2c(nn(-c3ccccc3)c1=O)C(O)=C([N+](=O)[O-])C(c1ccccc1)C2 (stereo not given) | 86% | 93.1% | 78.3% | 91.6% | 76% | 77.8% | 93.4% | 58% | 99.4%
30 | COc1cccc2c1C(=O)c1c(O)c3c(c(O)c1C2=O)CC(O)(/C(C)=N/NC(=O)CCCCC(=O)N/N=C(\C)C1(O)Cc2c(O)c4c(c(O)c2C(OC2CC(N)C(O)C(C)O2)C1)C(=O)c1c(OC)cccc1C4=O)CC3OC1CC(N)C(O)C(C)O1 (stereo not given) | -31.9% [5 µM] (active) | -10.2% [5 µM] (active) | -1.23% [5 µM] (active) | -10.2% [5 µM] (active) | -50.7% [5 µM] (active) | -57.7% [5 µM] (active) | -22% [5 µM] (active) | 4.75% [5 µM] (active) | -91.9% [5 µM] (active)
31 | COCN1CCC2N(COC)CCC3N(COC)CCC1N23 (stereo not given) | 105% | 124% | 107% | 109% | 96.3% | 107% | 97.1% | 109% | 94.7%
32 | NCCCNc1nc2ccccc2c2c(=O)c3cccc(Cl)c3sc12 | 44.7% | 22.4% | 19.3% | -75% (active) | 38.1% | -48.5% (active) | -2.55% (active) | 33.6% | -50.6% (active)
33 | COc1ccc(/C=C/c2c(C(=O)/C=C/c3cccs3)c(C)nc3ccccc23)cc1 | 67.3% | 89.7% | 93.2% | 83.6% | 42.7% | 62.6% | 92.5% | 90.6% | 78.4%
34 | Cc1cc(N2CCCC2)nc(NCc2cc(Nc3ccnc4cc(Cl)ccc34)ccc2F)n1 | -27.8% (active) | -27.6% (active) | -69.2% (active) | -71.5% (active) | -14% (active) | -50.3% (active) | -13.1% (active) | -92.7% (active) | -82.2% (active)
35 | Cn1c(=O)c2[nH]c(NN)nc2n(C)c1=O | 107% | 118% | 120% | 101% | 95.7% | 99.9% | 106% | 98.7% | 109%
36 | O=C(NCCCNc1cc(-c2cn(-c3ccccc3)nc2-c2cccc(O)c2)ccn1)c1ccccc1 | 46% | 75.2% | 47% | 30.4% | 49.8% | 7.01% (active) | 21% | -29.8% (active) | -60.3% (active)
37 | CN1C(=O)N(C)C2C1NN=c1s/c(=C\c3ccccc3)c(=O)n12 (stereo not given) | 64.1% | 59% | 46.9% | 17.5% | 73.9% | 12.5% | 39.9% | 30.5% | 11.9%
38 | CC(=O)n1c(-c2ccc(Cl)cc2)nc2c(c1=O)C(c1ccc(Cl)cc1)c1sc3c(Cl)cccc3c1O2 (stereo not given) | -0.859% (active) | 16.7% | 7.03% (active) | -30.4% (active) | 1.47% (active) | -32.9% (active) | -63.7% (active) | -50.1% (active) | -55.9% (active)
